# According to PubChem BioAssay AID504710 (Sanford-Burnham Center for Chemical Genomics, 2011):
# Active and inactive are the calls of the source.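 How the source made its calls: active means inhibition reaching about 16% in any single replicate (limit read from the data); inactive means the rest.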
# Target: Hexokinase HKDC1 (Homo sapiens) (UniProt Q2TB90)
# Experiment: HKDC1 hexokinase inhibitors, confirmation, biochemical, single concentration (AID 504710)
# Details: recombinant HKDC1, G6PDH/diaphorase/resazurin fluorescence; at 20 µM; active compounds read high
# Sequence of Hexokinase HKDC1 (Homo sapiens) (Q2TB90 whole entry, looked up): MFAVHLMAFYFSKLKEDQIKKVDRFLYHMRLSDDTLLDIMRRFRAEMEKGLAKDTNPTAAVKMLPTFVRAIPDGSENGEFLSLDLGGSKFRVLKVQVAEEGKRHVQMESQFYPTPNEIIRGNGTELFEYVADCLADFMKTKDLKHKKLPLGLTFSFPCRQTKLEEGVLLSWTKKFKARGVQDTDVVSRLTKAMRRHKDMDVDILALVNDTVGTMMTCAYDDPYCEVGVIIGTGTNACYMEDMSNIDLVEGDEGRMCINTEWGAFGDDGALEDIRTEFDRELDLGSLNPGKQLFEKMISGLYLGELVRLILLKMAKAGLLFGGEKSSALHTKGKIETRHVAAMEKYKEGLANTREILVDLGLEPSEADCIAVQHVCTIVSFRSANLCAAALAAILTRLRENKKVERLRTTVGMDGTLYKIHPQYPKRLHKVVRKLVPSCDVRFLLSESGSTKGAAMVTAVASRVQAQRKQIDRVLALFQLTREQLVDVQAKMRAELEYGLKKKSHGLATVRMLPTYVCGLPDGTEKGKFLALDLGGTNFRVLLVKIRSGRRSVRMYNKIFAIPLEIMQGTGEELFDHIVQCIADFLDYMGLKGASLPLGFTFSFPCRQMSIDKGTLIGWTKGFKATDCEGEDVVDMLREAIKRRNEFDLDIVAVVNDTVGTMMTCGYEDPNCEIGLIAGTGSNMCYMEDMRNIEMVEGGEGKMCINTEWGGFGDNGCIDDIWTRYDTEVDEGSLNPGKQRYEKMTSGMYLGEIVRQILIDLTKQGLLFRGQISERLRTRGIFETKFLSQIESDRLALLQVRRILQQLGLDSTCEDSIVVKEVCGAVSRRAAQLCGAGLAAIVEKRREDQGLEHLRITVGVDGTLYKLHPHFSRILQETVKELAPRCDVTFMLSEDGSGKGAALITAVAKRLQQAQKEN
row,SMILES,inhibition
1,COC(=O)c1c(NC(C)=O)sc(Cc2ccccc2)c1C,-37.8% (inactive)
2,Cc1ccc(-n2c3nc(=O)[nH]c(=O)c-3cc3cc([N+](=O)[O-])ccc32)cc1C,65.3% (active)
3,C=CCN1C=C2C(=O)C(C)(OC(=O)CCC(=O)OC)C(=O)C(Br)=C2C=C1c1ccc(OC)cc1 (stereo unspecified),57.5% (active)
4,Cc1cc2cc(CCNC(=O)c3ccc(S(=O)(=O)N4CCCC4)cc3)c(=O)[nH]c2cc1C,53.2% (active)
5,COc1cc(N=c2ssnc2Cl)cc(OC)c1OC,-45.9% (inactive)
6,O=C1C(SCCO)=C(SCCO)C(=O)c2ccccc21,84.1% (active)
7,O=C(Nc1ccc(N2CCCC2)cc1)c1cccc(-c2cc3ccccc3oc2=O)c1,-24.8% (inactive)
8,Cc1ccc2oc(=O)c3cnn(CC(=O)N4CCc5ccccc5C4)c3c2c1,-50.8% (inactive)
9,CC(C)(C)c1ccc(-c2csc(NNC3=NCCCCC3)n2)cc1,-39.4% (inactive)
10,COC(=O)c1ccc(CCc2cc(O)c(Br)cc2O)cc1,54.2% (active)
11,COc1cc(C2c3c([nH]c(=O)[nH]c3=O)Nc3ccc4ccccc4c32)cc(OC)c1OC (stereo unspecified),43.5% (active)
12,O=C(O)c1cc(O)c2c(c1)[C@@H]([C@H]1c3cc(C(=O)O)cc(O)c3C(=O)c3c(O[C@@H]4O[C@H](CO)[C@@H](O)[C@H](O)[C@H]4O)cccc31)c1cccc(OC3O[C@H](CO)[C@@H](O)[C@H](O)[C@H]3O)c1C2=O (stereo partly specified),50.9% (active)
13,COc1ccc(S(=O)(=O)Nc2cc(SCC(=O)O)c(O)c3ccccc23)cc1,47.2% (active)
14,CCOC(=O)/C=C(\C)Sc1cc(O)c2ccccc2c1O,53.6% (active)
15,CC(=O)n1cc(N(C(=O)CCl)c2ccc([N+](=O)[O-])cc2)c2ccccc21,40.9% (active)
16,Cc1cc(C2=NNC(=Nc3ccc(S(=O)(=O)N4CCOCC4)cc3)SC2)c(C)n1CC1CCCO1 (stereo unspecified),-55.8% (inactive)
17,O=C(NC(=S)NNC(=O)c1cnccn1)c1ccc(F)cc1,-36.1% (inactive)
18,Cc1nc(COC(=O)c2cc(O)c3ccccc3c2O)cs1,39.5% (active)
19,CNCc1ccccc1Sc1cc(O)ccc1O,64.6% (active)
20,CCCCN(CCCC)C(=S)N/N=C/c1c(C)[nH]n(-c2ccccc2)c1=O,-65% (inactive)
21,O=C(O)c1ccc(NC2=C/C(=N/S(=O)(=O)c3ccccc3)c3ccccc3C2=O)cc1,76% (active)
